Source: the supplement of paper PMC10849652
The full data set covers some 7,900 targets. This sample favours those with a hit. About 0.6% of all pairs of compound and target were hits. A number with no mark means an inactive call.

Key:
Assay in all cases: log2 fold change, soluble protein after heating vs DMSO (PISA); higher = thermal stabilisation; K562 cells, 10 uM, 30 min; active = over 0.2 and 3.5 SD of the protein, either way, in both replicates (recomputed)
[1] = compound: CN1CCN(CCOc2cc(OC3CCOCC3)c3c(Nc4c(Cl)ccc5c4OCO5)ncnc3c2)CC1 [saracatinib]
How it was run: (§1)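 Soluble protein was quantified by TMTpro 16plex LC-MS/MS after channel sums were equalised. It was obtained as the supernatant after 21,000xg for 90 min from pooled aliquots of K562 cells (2×10^6 cells/mL, 10 μM compound, 30 min) heated for 3 min across 48°C-58°C and extracted in PBS with 0.5% NP-40 at 4°C. Thermal stability values are relative to control samples and come from duplicates. They are given as log2 fold changes.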

[2] = compound: CN1CCN(c2nc(C3=C(c4c[nH]c5ccccc45)C(=O)NC3=O)c3ccccc3n2)CC1 [sotrastaurin]
How it was run: as §1

[3] = compound: CN1CC[C@H](c2c(O)cc(O)c3c(=O)cc(-c4ccccc4Cl)oc23)[C@H](O)C1 [alvocidib]
How it was run: as §1

[4] = compound: CN1CCc2c(c3ccccc3n2Cc2ccc(C(=O)NO)cc2)C1 [Tubastatin A]
How it was run: as §1

[5] = compound: CNC(=O)C1=CC=CC=C1NC2=NC(=NC=C2Cl)NC3=C(C=C(C=C3)N4CCOCC4)OC
How it was run: as §1

[6] = compound: CNC(=O)c1ccc(Nc2ncc(C(F)(F)F)c(NCc3nccnc3N(C)S(C)(=O)=O)n2)cc1 [defactinib]
How it was run: as §1

[7] = compound: CNCc1ccc(-c2[nH]c3cc(F)cc4c3c2CCNC4=O)cc1 [rucaparib]
How it was run: as §1

[8] = compound: CNc1nc(-c2ccc3c(N)n[nH]c3c2)cc(N2C[C@@H](C(=O)NC3CCCCC3)CC[C@H]2C)n1
How it was run: as §1

[9] = compound: COC(=O)N[C@@H](C)CNc1nccc(-c2cn(C(C)C)nc2-c2cc(Cl)cc(NS(C)(=O)=O)c2F)n1 [encorafenib]
How it was run: as §1

[10] = compound: COC(=O)[C@H](CCSC)NC(=O)C1=C(C=C(C=C1)NC[C@H](CS)N)C2=CC=CC=C2
How it was run: as §1

UniProt Q15436, sequence (Q15436 whole entry, looked up): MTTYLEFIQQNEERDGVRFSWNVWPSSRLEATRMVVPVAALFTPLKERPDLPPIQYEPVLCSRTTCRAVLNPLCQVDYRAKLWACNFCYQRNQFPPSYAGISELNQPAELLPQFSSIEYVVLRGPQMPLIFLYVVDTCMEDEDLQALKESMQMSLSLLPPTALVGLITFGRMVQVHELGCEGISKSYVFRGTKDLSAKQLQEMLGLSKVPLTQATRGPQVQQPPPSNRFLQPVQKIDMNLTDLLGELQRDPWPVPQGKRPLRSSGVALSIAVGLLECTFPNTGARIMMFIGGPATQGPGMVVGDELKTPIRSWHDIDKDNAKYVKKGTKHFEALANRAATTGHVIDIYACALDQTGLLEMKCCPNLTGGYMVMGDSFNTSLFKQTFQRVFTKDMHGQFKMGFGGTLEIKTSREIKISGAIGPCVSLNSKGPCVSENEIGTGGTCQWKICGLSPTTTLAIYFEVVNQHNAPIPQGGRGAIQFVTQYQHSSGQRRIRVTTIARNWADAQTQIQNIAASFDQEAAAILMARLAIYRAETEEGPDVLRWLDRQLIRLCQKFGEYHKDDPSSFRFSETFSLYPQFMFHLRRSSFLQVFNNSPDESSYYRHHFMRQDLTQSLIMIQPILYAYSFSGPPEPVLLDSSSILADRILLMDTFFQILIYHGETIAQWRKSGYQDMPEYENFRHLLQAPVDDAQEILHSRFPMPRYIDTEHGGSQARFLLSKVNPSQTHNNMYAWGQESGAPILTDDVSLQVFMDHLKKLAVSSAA
UniProt Q15418, sequence (Q15418 whole entry, looked up): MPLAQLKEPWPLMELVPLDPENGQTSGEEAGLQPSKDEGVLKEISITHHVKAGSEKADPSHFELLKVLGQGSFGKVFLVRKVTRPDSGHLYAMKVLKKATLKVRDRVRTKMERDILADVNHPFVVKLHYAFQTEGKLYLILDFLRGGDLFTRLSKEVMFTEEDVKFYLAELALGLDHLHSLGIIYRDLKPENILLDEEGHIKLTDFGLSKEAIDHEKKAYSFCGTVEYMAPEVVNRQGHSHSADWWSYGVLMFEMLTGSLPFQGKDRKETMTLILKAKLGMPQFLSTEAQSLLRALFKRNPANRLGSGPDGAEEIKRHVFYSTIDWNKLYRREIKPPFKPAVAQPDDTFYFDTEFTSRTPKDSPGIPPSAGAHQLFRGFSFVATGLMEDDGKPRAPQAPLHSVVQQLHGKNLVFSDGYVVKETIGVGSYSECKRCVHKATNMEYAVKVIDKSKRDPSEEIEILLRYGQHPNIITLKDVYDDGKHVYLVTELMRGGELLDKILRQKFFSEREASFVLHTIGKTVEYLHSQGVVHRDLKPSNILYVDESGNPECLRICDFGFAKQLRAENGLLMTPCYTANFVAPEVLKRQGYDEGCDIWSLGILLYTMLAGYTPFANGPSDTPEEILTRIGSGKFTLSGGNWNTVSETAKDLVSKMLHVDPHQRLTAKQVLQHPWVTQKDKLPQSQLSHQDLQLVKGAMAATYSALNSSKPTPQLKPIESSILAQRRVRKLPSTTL
UniProt Q9UKM9, sequence (Q9UKM9 whole entry, looked up): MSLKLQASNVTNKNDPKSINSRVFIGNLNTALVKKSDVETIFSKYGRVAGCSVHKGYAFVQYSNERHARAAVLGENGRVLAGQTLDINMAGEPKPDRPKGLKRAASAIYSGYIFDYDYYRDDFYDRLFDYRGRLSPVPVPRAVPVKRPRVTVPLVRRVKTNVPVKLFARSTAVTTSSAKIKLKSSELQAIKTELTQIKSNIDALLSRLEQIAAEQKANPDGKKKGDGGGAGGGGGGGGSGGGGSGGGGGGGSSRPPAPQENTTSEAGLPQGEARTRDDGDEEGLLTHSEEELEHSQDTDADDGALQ
UniProt Q96T23, sequence (Q96T23 whole entry, looked up): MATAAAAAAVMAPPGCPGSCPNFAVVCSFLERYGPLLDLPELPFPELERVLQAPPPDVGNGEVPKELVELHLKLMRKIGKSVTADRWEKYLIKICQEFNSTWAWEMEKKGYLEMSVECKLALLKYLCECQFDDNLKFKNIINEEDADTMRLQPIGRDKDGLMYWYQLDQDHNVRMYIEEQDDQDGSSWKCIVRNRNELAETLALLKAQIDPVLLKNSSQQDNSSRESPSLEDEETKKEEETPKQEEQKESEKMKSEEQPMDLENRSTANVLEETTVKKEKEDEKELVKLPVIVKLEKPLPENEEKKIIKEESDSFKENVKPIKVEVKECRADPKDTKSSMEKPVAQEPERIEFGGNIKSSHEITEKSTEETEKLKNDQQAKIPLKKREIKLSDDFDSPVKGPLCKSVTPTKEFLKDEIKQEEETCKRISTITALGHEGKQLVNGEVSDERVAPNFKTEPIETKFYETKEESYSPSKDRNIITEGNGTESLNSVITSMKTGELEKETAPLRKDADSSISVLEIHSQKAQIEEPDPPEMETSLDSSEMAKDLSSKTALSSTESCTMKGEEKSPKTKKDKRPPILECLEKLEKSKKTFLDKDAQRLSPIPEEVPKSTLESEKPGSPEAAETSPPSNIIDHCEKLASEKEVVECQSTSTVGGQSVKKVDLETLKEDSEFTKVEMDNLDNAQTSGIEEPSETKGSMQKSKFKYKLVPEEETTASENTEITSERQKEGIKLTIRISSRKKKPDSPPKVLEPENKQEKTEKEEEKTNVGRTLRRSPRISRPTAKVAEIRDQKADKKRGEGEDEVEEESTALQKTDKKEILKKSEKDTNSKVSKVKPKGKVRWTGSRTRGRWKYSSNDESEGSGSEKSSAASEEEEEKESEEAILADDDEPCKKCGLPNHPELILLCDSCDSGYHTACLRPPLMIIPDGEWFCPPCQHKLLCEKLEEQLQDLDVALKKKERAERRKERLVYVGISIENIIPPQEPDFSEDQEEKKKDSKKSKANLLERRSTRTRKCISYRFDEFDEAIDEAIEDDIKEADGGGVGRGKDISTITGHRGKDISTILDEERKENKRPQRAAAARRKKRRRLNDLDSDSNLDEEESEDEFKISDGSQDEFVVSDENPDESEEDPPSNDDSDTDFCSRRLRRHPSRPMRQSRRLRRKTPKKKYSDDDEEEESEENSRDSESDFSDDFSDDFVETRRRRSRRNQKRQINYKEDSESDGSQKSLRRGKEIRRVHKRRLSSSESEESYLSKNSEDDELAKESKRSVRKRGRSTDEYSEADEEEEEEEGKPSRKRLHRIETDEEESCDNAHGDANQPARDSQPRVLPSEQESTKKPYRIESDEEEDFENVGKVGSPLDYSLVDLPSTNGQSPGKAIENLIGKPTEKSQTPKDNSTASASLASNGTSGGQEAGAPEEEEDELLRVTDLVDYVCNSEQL
UniProt Q06609, sequence (Q06609 whole entry, looked up): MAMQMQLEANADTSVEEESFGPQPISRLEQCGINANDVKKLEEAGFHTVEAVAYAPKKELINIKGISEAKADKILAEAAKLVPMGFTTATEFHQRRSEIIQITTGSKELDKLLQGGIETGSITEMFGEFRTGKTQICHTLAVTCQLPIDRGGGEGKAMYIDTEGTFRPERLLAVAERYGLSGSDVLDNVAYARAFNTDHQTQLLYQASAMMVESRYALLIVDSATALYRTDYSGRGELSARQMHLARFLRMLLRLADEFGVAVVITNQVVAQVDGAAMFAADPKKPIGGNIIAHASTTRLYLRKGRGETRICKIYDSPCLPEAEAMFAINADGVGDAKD
UniProt Q86VR2, sequence (Q86VR2 whole entry, looked up): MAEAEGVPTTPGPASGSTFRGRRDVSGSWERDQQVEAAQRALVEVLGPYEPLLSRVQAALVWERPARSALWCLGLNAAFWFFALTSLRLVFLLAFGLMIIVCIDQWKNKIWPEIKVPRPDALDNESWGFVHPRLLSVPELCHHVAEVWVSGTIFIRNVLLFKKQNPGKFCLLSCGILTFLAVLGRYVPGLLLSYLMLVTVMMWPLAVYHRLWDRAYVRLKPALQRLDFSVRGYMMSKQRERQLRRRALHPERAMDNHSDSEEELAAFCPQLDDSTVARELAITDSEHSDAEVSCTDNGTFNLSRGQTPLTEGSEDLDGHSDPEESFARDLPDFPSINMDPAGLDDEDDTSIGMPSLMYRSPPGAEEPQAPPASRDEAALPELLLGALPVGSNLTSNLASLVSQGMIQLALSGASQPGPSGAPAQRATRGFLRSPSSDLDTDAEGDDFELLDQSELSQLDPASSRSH
UniProt P54136, sequence (P54136 whole entry, looked up): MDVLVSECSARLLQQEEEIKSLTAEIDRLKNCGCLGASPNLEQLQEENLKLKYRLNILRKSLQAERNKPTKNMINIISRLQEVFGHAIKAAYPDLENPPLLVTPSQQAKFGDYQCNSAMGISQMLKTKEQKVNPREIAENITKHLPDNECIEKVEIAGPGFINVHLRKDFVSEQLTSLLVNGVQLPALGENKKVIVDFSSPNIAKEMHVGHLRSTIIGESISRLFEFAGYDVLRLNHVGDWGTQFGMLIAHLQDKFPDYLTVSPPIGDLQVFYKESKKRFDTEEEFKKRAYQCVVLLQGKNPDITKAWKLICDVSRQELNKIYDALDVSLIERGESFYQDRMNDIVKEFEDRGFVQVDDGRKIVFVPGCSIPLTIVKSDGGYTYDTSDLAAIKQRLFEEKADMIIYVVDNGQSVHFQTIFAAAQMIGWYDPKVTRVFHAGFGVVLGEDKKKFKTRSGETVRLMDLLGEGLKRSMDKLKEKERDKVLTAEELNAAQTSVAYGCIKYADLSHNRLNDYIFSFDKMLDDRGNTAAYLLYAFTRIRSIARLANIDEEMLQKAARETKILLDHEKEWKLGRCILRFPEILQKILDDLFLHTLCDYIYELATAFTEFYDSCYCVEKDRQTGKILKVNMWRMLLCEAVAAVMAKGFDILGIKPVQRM
UniProt Q96IZ7, sequence (Q96IZ7 whole entry, looked up): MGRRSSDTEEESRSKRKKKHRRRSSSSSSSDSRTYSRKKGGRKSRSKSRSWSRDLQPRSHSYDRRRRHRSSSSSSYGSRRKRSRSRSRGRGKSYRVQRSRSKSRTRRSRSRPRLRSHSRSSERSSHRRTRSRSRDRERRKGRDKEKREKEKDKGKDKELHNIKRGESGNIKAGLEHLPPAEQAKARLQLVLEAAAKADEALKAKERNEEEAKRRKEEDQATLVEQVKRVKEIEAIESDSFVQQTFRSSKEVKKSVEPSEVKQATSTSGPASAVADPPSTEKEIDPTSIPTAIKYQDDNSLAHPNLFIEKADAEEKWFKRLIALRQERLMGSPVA

Target | log2 fold change [1] | log2 fold change [2] | log2 fold change [3] | log2 fold change [4] | log2 fold change [5] | log2 fold change [6] | log2 fold change [7] | log2 fold change [8] | log2 fold change [9] | log2 fold change [10]
SAAL1 (UniProt Q96ER3) | 0.001 | -0.044 | 0.355 (active) | -0.089 | 0.042 | 0.203 | 0.031 | -0.069 | 0.017 | -0.031
RALY (UniProt Q9UKM9) | -0.091 | -0.031 | 0.041 | 0.226 | -0.01 | 0.089 | 0.221 | 0.066 | 0.073 | -0.021
SEC23A (UniProt Q15436) | 0.133 | 0.008 | -0.066 | -0.008 | -0.019 | -0.078 | 0.296 (active) | 0.037 | -0.171 | -0.035
SCAMP2 (UniProt H3BUB6) | -0.149 | 0.171 | 0.253 | -0.056 | -0.043 | 0.088 | 0.072 | -0.155 | -0.311 | 0.096
RETREG3 (UniProt Q86VR2) | 0.164 | 0.035 | -0.023 | 0.022 | 0.011 | -0.015 | 0.004 | -0.011 | -0.018 | 0.032
RARS (UniProt P54136) | -0.103 | -0.192 | 0.151 | 0.008 | -0.073 | 0.187 | 0.367 | 0.138 | 0.217 | -0.024
RSRC1 (UniProt Q96IZ7) | 0.04 | 0.042 | -0.027 | 0.018 | -0.215 (active) | -0.018 | -0.04 | -0.004 | 0.023 | 0.052
SASH1 (UniProt O94885) | -0.081 | -0.043 | -0.035 | 0.04 | -0.019 | -0.064 | 0.03 | -0.015 | 0.013 | -0.022
RAB8B (UniProt Q92930) | 0.084 | -0.058 | -0.098 | -0.054 | 0.006 | -0.004 | -0.014 | 0.056 | -0.062 | -0.06
RAD51 (UniProt Q06609) | -0.013 | 0.004 | -0.002 | 0.099 | 0.337 (active) | 0.027 | -0.035 | -0.011 | 0.005 | -0.041
RBM25 (UniProt P49756) | -0.025 | -0.109 | -0.133 | 0.058 | -0.164 | -0.24 (active) | 0.03 | -0.091 | -0.094 | 0.014
RAC3 (UniProt P60763) | 0.036 | 0.11 | -0.042 | -0.081 | -0.064 | 0.011 | -0.134 | 0.085 | -0.07 | 0.027
RPS5 (UniProt P46782) | -0.038 | 0.018 | 0.167 | 0.084 | 0.065 | 0.121 | 0.096 | 0.103 | 0.054 | -0.026
RPS6KA1 isoform 2 (UniProt Q15418) | 0.02 | -0.067 | -0.012 | 0.005 | -0.088 | -0.258 | -0.108 | -0.101 | -0.018 | -0.015
RSF1 (UniProt Q96T23) | 0 | -0.209 | -0.188 | 0.181 | 0.035 | -0.407 (active) | 0.026 | 0.048 | 0.029 | -0.086
